# Measured values reported in PubChem BioAssay AID1725 (National Center for Advancing Translational Sciences (NCATS), 2009).
# The other results are listed elsewhere or left out. Results filed as inconclusive are left out. Calls of active or inactive are those of the source. Calls come from the whole dose curve; as a rule, active = well fitted inhibition curve with a large enough effect; inconclusive = small, poorly fitted or top-dose-only effect, or effect the other way; inactive = no such curve, though single readings can be large or run the other way.
# Experiment: Confirmation Concentration-Response Assay for Inhibitors of the ERK Signaling Pathway using a Homogeneous Screening Assay; Stimulation with EGF
# Details: HEK293 EGF-stimulated ERK phosphorylation, AlphaScreen; series mostly up to 57.5 µM
# Excerpt: qHTS Assay for Inhibitors of the ERK Signaling Pathway using a Homogeneous Screening Assay
# NIH Chemical Genomics Center [NCGC]
# NIH Molecular Libraries Screening Centers Network [MLSCN]
# Assay Submitter (PI): Dr. Wei Zheng, NCGC/NIH
# The Ras/extracellular-signal-regulated kinase (ERK) mitogen activated protein (MAP) kinase signaling pathway (ERK1/2 cascade) plays is a key role in transmitting signals from the cell surface to the nucleus (Nishida and Gotoh 1993; Chang and Karin, 2001). The cascade is initiated by the small G-protein Ras, which recruits Raf […], where activation occurs. Alternatively, this pathway can be activated by elevating intracellular cAMP.
# Activation of the ERK pathway is essential in increased cell division and cell survival. Sustained and constitutive activation of the ERK pathway, however, has been linked to uncontrolled cell proliferation, increased cell survival, and tumor progression. Thus, the ERK has been as an attractive target for cancer chemotherapy in the past few years (Sebolt-Leopold and Herrera, 2004). Given its physiological and pathological importance, assessment of ERK phosphorylation has been broadly performed in both basic research and drug discovery. Most assays for the measurement of ERK phosphorylation use the antibody-based detection methods, such as western blot and ELISA. These assays require multiple reagent additions with cell wash steps and are not suitable for high-throughput screening.
# The current cell-based ERK phosphorylation assay was performed using AlphaScreen platform. AlphaScreen is a two bead-based proximity-dependent chemical energy transfer luminescent assay platform. […]
# HEK293 cells stably expressing type-1 vasopressin receptor (V1b) were maintained in DMEM medium (Invitrogen, Carlsbad, CA) at 37C under a humidified atmosphere containing 5% CO2 and 95% air. […] The ERK phosphorylation in cells was determined using an AlphaScreen assay kit provided by PerkinElmer. […] AC50 values were determined from concentration-response data modeled with the standard Hill equation. […]
row,Compound,Potency
1,CN(C)c1cc2c(Nc3ccc4c(cnn4Cc4ccccc4)c3)ncnc2cn1,2.82 µM (active)
2,CN(C)c1ccc(Nc2c3c4c(cccc4n(C)c2=O)C(=O)c2ccccc2-3)cc1,11.2 µM (active)
3,CCCNc1ncnc2sc(C)c(C)c12,inactive
